# Source: PubChem BioAssay AID624256 (NMMLSC, 2012)
# The campaign covered roughly 360,000 compounds. About 3,700 (1%) were called active. Inconclusive results (about 2%) are left out.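 The calls were made as follows: active = normalized GFP-positive differentiation at or above the plate's own cutoff, the solvent-only control mean plus 3 SD; inconclusive = no clear call, values can overlap the other calls; inactive = the rest.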 Shown is part of a subset that was picked to be rich in actives.
# Assay: HoxA9-arrested leukemia cell differentiation promoters – flow cytometry, MLPCN library, primary screen (AID 624256);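 as to GFP+ MAC1+ double positive: cells exposed to compound for four days before flow analysis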;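 as to normalized GFP-positive differentiation: cells exposed to compound for four days before flow analysis; 0% = DMSO wells and 100% = fulvestrant positive control at 5 µM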
# Conditions: ER-HoxA9 myeloid progenitors, lysozyme-GFP differentiation, at 10 µM; GFP+ MAC1+ double positive: measured here: differentiation confirmed by MAC1 staining, stronger effect = higher value; normalized GFP-positive differentiation: stronger effect = higher value
Structure (SMILES),GFP+ MAC1+ double positive [%],normalized GFP-positive differentiation,outcome
COc1cccc(CNC(=O)[C@@H]2CCCN2C(=O)[C@@H]2CCCN2C(=O)c2ccccc2)c1,0.5,–,inactive
COc1ccc(Sc2ccc(NC(=O)c3cccc(Cl)c3)cc2C#N)cc1,1.1,–,inactive
CCc1ccc(NC(=O)C(=O)NNC(=O)c2cccs2)cc1,1.8,–,inactive
CCOC(=O)CSc1nnc(CNC(=O)c2cccs2)n1-c1ccccc1,1.4,–,inactive
CC1(C(=O)NS(=O)(=O)c2ccccc2Cl)CCN1C(=O)c1cccc(F)c1 (stereo not drawn),0.8,–,inactive
CCOC(=O)C(C(=O)OCC)C(C#N)c1ccccc1 (stereo not drawn),3.3,9.91% (active),–
CCOc1nc(NCCN2CCOCC2)nc(Nc2ccc(C)cc2)n1,0.6,–,inactive
C/C(=N\NC(=O)c1ccc(CSc2nc(C)cc(C)n2)cc1)C1CCCCC1,1.3,21.9% (active),–
CN(C)C(CNC(=O)c1cccc(S(=O)(=O)N2CCc3ccccc3C2)c1)c1ccccc1 (stereo not drawn),0.7,–,inactive
COC(=O)c1sc(N2CCN(Cc3ccccc3)CC2)nc1N,0.5,–,inactive
CC(C)(O)C#Cc1ccc(CNC[C@H]2O[C@@H](n3cnc4c(=O)[nH]c(N)nc43)[C@H](O)[C@@H]2O)s1,0.8,–,inactive
Cc1ccc(S(=O)(=O)C(C#N)c2nc3ccccc3nc2N2CCCC2)cc1C (stereo not drawn),1.7,59% (active),–
CCOC(=O)C1=CCC(c2ccc(F)cc2)N(S(=O)(=O)c2ccc(C)cc2)C1 (stereo not drawn),0.9,–,inactive
Cc1cccc(C)c1-n1nnnc1C(CCc1ccccc1)N1CCN(C/C=C/c2ccccc2)CC1 (stereo not drawn),1.8,–,inactive
CC(C)(C)C1C/C(=C/c2ccco2)C(=O)/C(=C/c2ccco2)C1 (stereo not drawn),0.5,92.8% (active),–
Cc1c(C(=O)NCC2CC2)sc(=O)n1Cc1cccc(F)c1,4.3,–,inactive
CN1C=CC=C/C1=C1\SC(=S)N(Cc2ccccc2)C1=O,0.2,–,inactive
CCC(C(=O)OC)n1cnc2scc(-c3ccc(C)cc3)c2c1=O (stereo not drawn),0.9,–,inactive
CCc1nc2c(OCc3ccc(Cl)cc3Cl)cccn2c1N(C)C(=O)C(C)C,1.8,–,inactive
CCOC(=O)C1=C(CN2CCc3ccccc32)NC(=O)NC1c1ccc(Cl)cc1 (stereo not drawn),3.7,–,inactive
O[C@H]1C[C@H](c2ccc(Cl)cc2)N(Cc2cccs2)C[C@@H]1n1cc(C2CC2)nn1,3.6,19.2% (active),–
COc1c(C)cc(C(O)c2ncc(-c3cccc(C(F)(F)F)c3)[nH]2)cc1C (stereo not drawn),1.2,–,inactive
Cc1ccc(NC(=O)[C@H](Cc2ccccc2)NC(=O)CC[C@H]2O[C@@H](n3ccc(=O)[nH]c3=O)[C@H](O)[C@@H]2O)cc1C,0.8,–,inactive
Cc1ccc(S(=O)(=O)NCC(C)NS(C)(=O)=O)cc1 (stereo not drawn),2,–,inactive
Cc1nccn1-c1ccc(NC(=O)[C@H]2O[C@@H](n3ccc(=O)[nH]c3=O)[C@H](O)[C@@H]2O)cc1,1.7,–,inactive
CCCCNC(=O)c1nc(C2CCN(S(=O)(=O)c3ccc(F)c(F)c3)CC2)oc1-c1cccc(C(F)(F)F)c1,0.6,–,inactive
O=C(c1ccco1)N1CCN(C(=O)C2CC(c3ccc(Cl)c(Cl)c3)=NO2)CC1 (stereo not drawn),0.9,–,inactive

Structure (SMILES),GFP+ MAC1+ double positive [%],normalized GFP-positive differentiation,outcome
Cc1ccc(S(=O)(=O)N2CCCCC2)cc1NC(=O)c1cccnc1,1.2,–,inactive
CCCCn1nnnc1C(c1cccc(OC)c1OC)N1CCN(C/C=C/c2ccccc2)CC1 (stereo not drawn),1,–,inactive
O=C1NC[C@H](CCCCN2CCN(CCc3ccccc3)C(=O)C2=O)N(CC2CCCCC2)C1=O,0.5,–,inactive
Cc1ccc(S(=O)(=O)NCCNC(C)c2ccc(Br)cc2)cc1 (stereo not drawn),1,–,inactive
CCCCC[C@@H]1C=C(C(=O)OCC)[C@H](c2ccccc2)N1S(=O)(=O)c1ccc(C)cc1,0.5,–,inactive
CC(=O)C[C@@H]1OC[C@H](C)N1S(=O)(=O)c1ccc(C)cc1,3,–,inactive
COc1cc(OC)cc(C(=O)NCCCn2ccnc2)c1,0.7,–,inactive
CC(C)N(C(=O)[C@H]1C[C@H](CC(=O)NC(C)(C)C)C(=O)N2CCc3c([nH]c4ccc(Cl)cc34)[C@]12C)C(C)C,1.5,8.17% (active),–
CCc1nc2oc3ccccc3c(=O)c2c(=O)n1Cc1ccc(OC)cc1,3.7,16.2% (active),–
Oc1ccccc1C1=NN(c2ccccc2)C(c2ccccc2)C1 (stereo not drawn),0.2,–,inactive
CC(NC(=O)COC(=O)CCC(=O)c1ccc(Cl)cc1)c1ccccc1 (stereo not drawn),0.8,–,inactive
Cc1ccc(CNC(=O)CN2CCN(Cc3ccc(Cl)cc3)C2=O)cc1,1,–,inactive
Nc1ncnc2c1ncn2[C@@H]1O[C@H](C(=O)N2CCCN(Cc3ccccc3F)CC2)[C@@H](O)[C@H]1O,1.3,–,inactive
O=c1c2c(-c3ccccc3)ccnc2[nH]n1-c1ccccc1,0.5,–,inactive
Cc1cc2nc(-c3ccc(F)cc3)c(Cc3ccsc3)n2c(C)c1Br,1.3,–,inactive
Cc1ccc(C(=O)NNC(=O)c2ccncc2)cc1S(=O)(=O)N1CCCCC1,0.5,–,inactive
Nc1[nH]c(C(=O)c2ccccc2)c(-c2ccncc2)c1C(=O)NCc1cccc2ccccc12,1.6,–,inactive
OC[C@@H]1CN(Cc2cccs2)C[C@H](n2cnc3c(Nc4ccccc4)ncnc32)O1,1.1,–,inactive
O=C1OCCOC2CCCc3oc(-c4ccccc4)c1c32 (stereo not drawn),0.1,–,inactive
N#CC1=C(N)Oc2c(sc3ccccc23)C1c1ccco1 (stereo not drawn),2.5,197% (active),–
O=S1(=O)CC(N2CCN(CCO)CC2)CN1Cc1cn(Cc2ccc(Cl)cc2)nn1 (stereo not drawn),1.6,–,inactive
COc1ccc(N(Cc2cc3ccc(C)cc3[nH]c2=O)S(=O)(=O)c2ccccc2)cc1,9.4,37.5% (active),–
CSCCC(NS(=O)(=O)c1ccc(C)cc1)C(=O)N1CCCC1 (stereo not drawn),1.3,–,inactive
CCc1nc2c(OCCOc3ccccc3)cccn2c1N(C)C(=O)c1cccs1,0.5,–,inactive
NNC(=O)c1ccc(COCC(F)(F)C(F)F)cc1,0.4,–,inactive
O=C(c1ccco1)N1CCN(C(=O)C2CC(c3ccc(F)cc3)=NO2)CC1 (stereo not drawn),12.6,34.4% (active),–
CC[n+]1cc(C)ccc1/C=C/c1ccc(N(C)C)cc1,14.3,385% (active),–
